67 compounds from ChEMBL document CHEMBL3988442, “University of Dundee, Small-Polar-MMV Screening Library” (2021) can be followed below.

The campaign covered roughly 48,000 compounds. About 13,000 (27%) showed an effect of 50% or more. The list shows a part of the results.

The assay relates to Wolbachia pipientis. Put plainly: Anti-Wolbachia Cell-Based Screen. The format is functional. The arrangement: scale not given: in the data most compounds retested in dose-response had high values. To be noted: 5 µM.
With `COCCC1(CNC(=O)NC2CCCN(C)C2)CC1` (configuration not stated), the “Percent Effect” value is given as -18.26%.

As to `O=C(CCCc1ccccn1)N1CCSC2(CCCCC2)C1`, the “Percent Effect” value is given as -12.36%.

Consider `Fc1ccc(Cn2ncc3c2CN(c2ncccn2)C3)cc1`, for which the “Percent Effect” value is listed as -12.4%.

`Cc1ccccc1-c1noc(-c2ccc(N(C)C3CCOCC3)nc2)n1`: the “Percent Effect” value was 1.469%.

For the compound `Cc1cc(C(C)NCCN2CCC(N(C)C)CC2)c(C)s1` (configuration not stated), the “Percent Effect” value came to -5.987%.

`O=C1C(NCc2ccccc2O)CCN1Cc1ccccc1` (configuration not stated): the “Percent Effect” value was -5.18%.

As for `Cc1nn(C)c(Cl)c1C1CCCN1C(=O)c1cc[nH]n1` (configuration not stated), the “Percent Effect” value is recorded as -2.963%.

On to `Cc1ccc(N2CC3(COCCN(Cc4nccs4)C3)OCC2=O)s1.O=C(O)C(F)(F)F` (configuration not stated), for which the “Percent Effect” value is reported as -2.22%.

As to `O=C1NC2(CCN(C(=O)Cc3ccsc3)CC2)CC1c1ccccc1` (configuration not stated), the “Percent Effect” value is 6.926%.

`CSCCCN(CCN1CCOCC1)Cc1ccco1`: the “Percent Effect” value is listed as 114.6%.

As to `O=C1CCN(C(=O)C2(c3ccc(Br)cc3)CC2)CCN1`, the “Percent Effect” value is recorded as 3.303%.

With `OCC1(O)CCCN(Cc2ccccc2OCCc2ccccc2)CC1` (configuration not stated), the “Percent Effect” value worked out at 13.11%.

With `O=C(c1ccccc1)N1CCN(C2CCc3ccc(F)cc32)CC1` (configuration not stated), the “Percent Effect” value came out at -8.707%.

With `CC1CCc2nc(O)c(C(=O)NCc3cccc(F)c3)cc2C1` (configuration not stated), the “Percent Effect” value is reported as -1.382%.

With `Cc1cccc2[nH]c(-c3cn(C4CCNCC4)nn3)nc12`, the “Percent Effect” value is -0.8234%.

Consider `c1ccc(COc2ccccc2NC2CCOCC2)nc1`, for which the “Percent Effect” value is -16.72%.

For the compound `CNC(=O)COc1c(C(C)=O)ccc(Cl)c1Cl`, the “Percent Effect” value amounted to -15.04%.

As for `CCCNC(=O)CSCc1ccc(S(=O)(=O)N(C)C)o1`, the “Percent Effect” value is -0.4398%.

`CCCc1nn(Cc2csc(C(C)C)n2)c(=O)o1`: the “Percent Effect” value turned out to be -6.237%.

In the case of `O=C(CS(=O)(=O)c1ccccn1)NC1CCCc2ccccc21` (configuration not stated), the “Percent Effect” value is reported as 25.59%.

As to `O=C(O)[C@@H]1CN(CCOCCO)C[C@H]1c1ccccc1`, the “Percent Effect” value was found to be -10.46%.

Regarding `Cn1nc2c(cc1=O)CN(CC1CCCCO1)CC2` (configuration not stated), the “Percent Effect” value is on record as 1.26%.

For `COCCN(C)C[C@@H]1CN(C(=O)c2ccc(O)c(Cl)c2)C[C@@H]1CO`, the “Percent Effect” value is given as 127.9%.

With `Cc1csc(C2CCCN(C(=O)c3cnc4n[nH]c(C)c4c3)C2)n1` (configuration not stated), the “Percent Effect” value worked out at -1.582%.

With `Cc1cccc(N2N=C(C(=O)NC(C)Cn3cccn3)CCC2=O)c1` (configuration not stated), the “Percent Effect” value is reported as -20.26%.

`COC1CCCN(CCCc2cn[nH]c2)C1` (configuration not stated): the “Percent Effect” value is reported as -27.42%.

With `CN(C)C(=O)N1CCC2(CCC(C(=O)N3CCCC3)O2)CC1` (configuration not stated), the “Percent Effect” value is listed as -25.65%.

With `Cc1nc2c(c(N3CCN(Cc4ccco4)CC3)n1)CCNCC2`, the “Percent Effect” value is recorded as 3.397%.

Turning to `CN(CC(N)=O)S(=O)(=O)c1ccc(F)cc1F`, the “Percent Effect” value is reported as -1.274%.

For the compound `COc1cccc(N2CCN(C(=O)CO)CC2=O)c1`, the “Percent Effect” value was 5.099%.

`N#Cc1ccc(Oc2cc(F)c(CN3CCCC3)c(F)c2)nc1`: the “Percent Effect” value stood at 28.32%.

With `COc1ccc(OCc2nc(C(=O)N3CC(O)C3)co2)cc1`, the “Percent Effect” value is recorded as -10.13%.

On to `CS(=O)(=O)NC1CCN(C(=O)c2ccc3ccccc3c2)C1` (configuration not stated), for which the “Percent Effect” value is reported as -0.4422%.

Turning to `O=C(c1ccncc1F)N1CCN(CC2CC2)c2ncccc2C1`, the “Percent Effect” value is 10.49%.

Take `Cc1ccc(CN2Cc3nnn(C)c3C(COCc3ccccn3)C2)s1.O=C(O)C(F)(F)F.O=C(O)C(F)(F)F` (configuration not stated): the “Percent Effect” value was 95.33%.

As for `CN(Cc1ccsc1)C(=O)CN1CCCC(Cn2cncn2)C1` (configuration not stated), the “Percent Effect” value is reported as 109.8%.

Consider `Cc1cc(-c2cnn(CCNC(=O)Cc3ccccn3)c2C2CC2)on1`, for which the “Percent Effect” value was determined as 116.9%.

On to `CC(C)C(Sc1nncn1C1CC1)C(=O)NCc1cccnc1` (configuration not stated), for which the “Percent Effect” value is recorded as 102%.

Take `COCC1(Nc2nc(C)nc3c2cnn3C)CCCC1`: the “Percent Effect” value amounted to 115.3%.

For `COC(=O)C(CNC(=O)Nc1cn[nH]c1)Cc1cccc(C)c1` (configuration not stated), the “Percent Effect” value is given as -11.43%.

For the compound `Cc1ccc(-c2nc(CN3CCc4nn(C)c(=O)cc4C3)no2)cc1`, the “Percent Effect” value is -3.521%.

As for `CCn1c(N)nc2cc(C(=O)N3CCCOCC3)cnc21`, the “Percent Effect” value is given as -12.44%.

As to `CS(=O)(=O)N1CCC(c2nnc(CN3CCCC3)n2C2CC2)CC1`, the “Percent Effect” value is listed as -12.66%.

In the case of `Cc1ccc2cc(CNCCCO)c(=O)[nH]c2c1`, the “Percent Effect” value is given as -12.61%.

On to `CS(=O)(=O)NCc1cc(=O)n2c(n1)CN(CC1CC1)CCC2.O=C(O)C(F)(F)F`, for which the “Percent Effect” value was 110.4%.

As for `CN(C)[C@@H]1CCN(S(C)(=O)=O)[C@H]1Cc1ccccc1`, the “Percent Effect” value turned out to be 99.96%.

`Brc1ccc(NCCCOC2CCOCC2)nc1`: the “Percent Effect” value is given as 3.889%.

As to `N#Cc1ccc(Cl)cc1N1CCC(OC2CCOCC2)CC1`, the “Percent Effect” value was 1.592%.

For `Cc1[nH]c2c(F)cccc2c1CC(=O)N1CCC(NS(C)(=O)=O)CC1`, the “Percent Effect” value worked out at 3.004%.

With `O=C(CCN1CCCC1C1CCCCC1)N1CCc2sccc2C1` (configuration not stated), the “Percent Effect” value is reported as 3.149%.

For the compound `O=C(NN1CCCc2ccccc21)c1c[nH]c(=O)[nH]1`, the “Percent Effect” value is reported as -8.796%.

With `O=C(O)CC[C@@H]1CN(c2ncnc3[nH]ccc23)CC[C@@H]1N1CCOCC1`, the “Percent Effect” value was -3.371%.

For the compound `COc1ccc(CNCc2c(C)nn(C)c2N2CCOCC2)cc1`, the “Percent Effect” value is 6.012%.

As to `O=C(Cc1cccs1)N1CCCC(CNS(=O)(=O)Cc2ccccc2)C1` (configuration not stated), the “Percent Effect” value was determined as -8.788%.

Turning to `O=C(NCCN1CCC(c2cccs2)CC1)Nc1cccs1`, the “Percent Effect” value is given as -15.35%.

In the case of `CCC(C)c1ccc(NC(=O)C2CCN(C(=O)N(C)C)CC2)cc1` (configuration not stated), the “Percent Effect” value is on record as -1.822%.

In the case of `COCC1CN(c2ncccn2)Cc2cnn(CC3CC3)c21` (configuration not stated), the “Percent Effect” value is recorded as 112.4%.

For `CC(C1CCN(Cc2cccc(OC(F)F)c2)CC1)N1CCOCC1` (configuration not stated), the “Percent Effect” value is listed as 4.738%.

With `CSCC(C)(O)CNC(=O)c1cccc(Cl)c1Cl` (configuration not stated), the “Percent Effect” value is -18.01%.

On to `Cc1cc(C2CCCN2C(=O)COc2ccc(CC#N)cc2)no1` (configuration not stated), for which the “Percent Effect” value was -10.78%.

Regarding `O=C1NC2(Cc3ccccc31)CN(CC1CCCC1)C2`, the “Percent Effect” value is 92.98%.

For the compound `COCc1ccc(C(=O)N2CCN(CC=C(C)C)[C@@H]3CS(=O)(=O)C[C@@H]32)o1`, the “Percent Effect” value is on record as -1.241%.

For the compound `COc1cc(CN2CCCC2)ccc1OC12CCCN(CC1)C2` (configuration not stated), the “Percent Effect” value was found to be 119.4%.

As for `CN1CCN(C(=O)c2csnn2)c2ccccc21`, the “Percent Effect” value is listed as 10.7%.

As for `CCN(Cc1cccc(Cl)c1)Cc1ncc(C(C)(C)C)o1`, the “Percent Effect” value is on record as -36.69%.

Consider `COc1ccc(S(=O)(=O)N2CCOC(Cn3ccnc3)C2)cc1.Cc1ccc(S(=O)(=O)O)cc1` (configuration not stated), for which the “Percent Effect” value is recorded as 106.9%.

Turning to `CCC(Nc1ccc(CCN2CCOCC2)cc1)C(N)=O` (configuration not stated), the “Percent Effect” value worked out at 92.12%.
